Source: PubChem BioAssay AID1159580 (chemical genetic matrix, 2015)
Where “and” joins values, the source holds several entries; their conditions need not be identical. Equal values may be shown once. Among all 5,500 compounds or so, about 2,000 (36%) were called active. Another 18% or so got no clear call; they are omitted. No stated cut-off is given here; in the data, active means normalized growth mostly below about 0.91 (no sharp cut-off); inconclusive means no clear call, values can overlap the other calls; inactive means mostly above about 0.92. The list shows a part of the results.

Experiment: chemical genetic growth profiling, strain panel (AID 1159580);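 further: tested at 20 µM; growth read once vehicle control cultures reached saturation at 30 °C; 1 = growth at the plate median or of vehicle wells; lower values mean less growth of the strain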
Conditions: growth OD

Measured: normalized growth

CN(C)c1nc(N(C)C)nc(N(C)C)n1
inactive: S. cerevisiae deletion strains, locus YKL009W, strain mrt4, active compounds read low 1 | S. cerevisiae deletion strains, locus YKL068W, active compounds read low 1.01 | S. cerevisiae deletion strains, locus YKL085W, strain MDH1 (second series), active compounds read low 1.01 | S. cerevisiae deletion strains, locus YKL085W, strain MDH1, active compounds read low 1.01 | S. cerevisiae deletion strains, locus YKL160W, strain elf1, active compounds read low 0.985 | S. cerevisiae deletion strains, locus YKL190W, strain CNB1, active compounds read low 1.01 | S. cerevisiae deletion strains, locus YKR001C, strain vps1, active compounds read low 1.01 | S. cerevisiae deletion strains, locus YKR026C, strain gcn3, active compounds read low 0.978 | S. cerevisiae deletion strains, locus YKR091W, strain srl3, active compounds read low 0.962 | S. cerevisiae deletion strains, locus YLL001W, strain dnm1, active compounds read low 0.969 | S. cerevisiae deletion strains, locus YLL026W, active compounds read low 0.977 | S. cerevisiae deletion strains, locus YLL041C, strain sdh2, active compounds read low 0.983 | S. cerevisiae deletion strains, locus YLR027C, strain aat2, active compounds read low 0.969 | S. cerevisiae deletion strains, locus YLR039C, strain RIC1, active compounds read low 0.964 | S. cerevisiae deletion strains, locus YLR058C, strain SHM2, active compounds read low 1.01 | S. cerevisiae deletion strains, locus YLR102C, strain apc9, active compounds read low 1.01 | S. cerevisiae deletion strains, locus YLR113W, strain HOG1, active compounds read low 0.948 | S. cerevisiae deletion strains, locus YLR221C, strain rsa3, active compounds read low 0.945 | S. cerevisiae deletion strains, locus YLR258W, strain gsy2, active compounds read low 0.987 | S. cerevisiae deletion strains, locus YLR262C, strain YPT6 (second series), active compounds read low 0.932 | S. cerevisiae deletion strains, locus YLR262C, strain YPT6, active compounds read low 0.986 | S. cerevisiae deletion strains, locus YLR268W, strain sec22, active compounds read low 1.02 | S. cerevisiae deletion strains, locus YLR320W, strain mms22, active compounds read low 0.949 | S. cerevisiae deletion strains, locus YLR330W, strain CHS5, active compounds read low 1.01 | S. cerevisiae deletion strains, locus YLR342W, strain FKS1 (second series), active compounds read low 1 | S. cerevisiae deletion strains, locus YLR342W, strain FKS1, active compounds read low 0.968 | S. cerevisiae deletion strains, locus YLR357W, strain rsc2, active compounds read low 0.978 | S. cerevisiae deletion strains, locus YLR370C, strain arc18, active compounds read low 0.964 | S. cerevisiae deletion strains, locus YLR371W, strain rom2, active compounds read low 1.01 | S. cerevisiae deletion strains, locus YLR384C, strain iki3, active compounds read low 0.951 | S. cerevisiae deletion strains, locus YLR418C, strain cdc73, active compounds read low 1.05 | S. cerevisiae deletion strains, locus YML016C, strain PPZ1, active compounds read low 1.01 | S. cerevisiae deletion strains, locus YML032C, strain rad52, active compounds read low 1.02 | S. cerevisiae deletion strains, locus YML120C, strain ndi1, active compounds read low 0.952 | S. cerevisiae deletion strains, locus YML124C, strain tub3, active compounds read low 1.02 | S. cerevisiae deletion strains, locus YMR058W, strain fet3, active compounds read low 0.969 | S. cerevisiae deletion strains, locus YMR078C, strain ctf18, active compounds read low 1.02 | S. cerevisiae deletion strains, locus YMR125W, strain sto1, active compounds read low 0.97 | S. cerevisiae deletion strains, locus YMR129W, active compounds read low 0.992 | S. cerevisiae deletion strains, locus YMR205C, strain PFK2, active compounds read low 0.945 | S. cerevisiae deletion strains, locus YMR223W, strain ubp8, active compounds read low 1.02 | S. cerevisiae deletion strains, locus YMR231W, strain pep5, active compounds read low 0.979 | S. cerevisiae deletion strains, locus YMR263W, strain SAP30, active compounds read low 1.01 | S. cerevisiae deletion strains, locus YMR307W, strain GAS1, active compounds read low 1.03 and 1.01 | S. cerevisiae deletion strains, locus YNL067W, strain RPL9B, active compounds read low 1 | S. cerevisiae deletion strains, locus YNL071W, strain lat1, active compounds read low 0.982 | S. cerevisiae deletion strains, locus YNL128W, strain TEP1, active compounds read low 1.02 | S. cerevisiae deletion strains, locus YNL153C, strain GIM3, active compounds read low 0.995 | S. cerevisiae deletion strains, locus YNL175C, strain NOP13, active compounds read low 0.992 | S. cerevisiae deletion strains, locus YNL183C, strain NPR1, active compounds read low 0.92 | S. cerevisiae deletion strains, locus YNL197C, strain WHI3, active compounds read low 0.997 | S. cerevisiae deletion strains, locus YNL209W, strain ssb2, active compounds read low 0.978 | S. cerevisiae deletion strains, locus YNL224C, strain SQS1, active compounds read low 0.993 | S. cerevisiae deletion strains, locus YNL233W, strain BNI4, active compounds read low 1 | S. cerevisiae deletion strains, locus YNL248C, strain rpa49, active compounds read low 0.959 | S. cerevisiae deletion strains, locus YNL250W, strain rad50, active compounds read low 1.04 | S. cerevisiae deletion strains, locus YNL271C, strain bni1, active compounds read low 1.02 | S. cerevisiae deletion strains, locus YNL298W, strain CLA4, active compounds read low 1.02 | S. cerevisiae deletion strains, locus YNL307C, strain MCK1, active compounds read low 1.02 | S. cerevisiae deletion strains, locus YNL322C, strain KRE1 (second series), active compounds read low 0.954 | S. cerevisiae deletion strains, locus YNL322C, strain KRE1, active compounds read low 0.996 | S. cerevisiae deletion strains, locus YNR049C, strain mso1, active compounds read low 0.96 | S. cerevisiae deletion strains, locus YNR052C, strain pop2, active compounds read low 1.02 | S. cerevisiae deletion strains, locus YOL006C, strain TOP1, active compounds read low 1 | S. cerevisiae deletion strains, locus YOL012C, strain htz1 0.788 | S. cerevisiae deletion strains, locus YOL147C, strain pex11, active compounds read low 1.02 | S. cerevisiae deletion strains, locus YOR001W, strain rrp6, active compounds read low 0.987 | S. cerevisiae deletion strains, locus YOR061W, strain CKA2, active compounds read low 1.01 | S. cerevisiae deletion strains, locus YOR069W, strain VPS5, active compounds read low 1 | S. cerevisiae deletion strains, locus YOR070C, strain gyp1, active compounds read low 0.984 | S. cerevisiae deletion strains, locus YOR080W, strain dia2, active compounds read low 0.974 | S. cerevisiae deletion strains, locus YOR083W, strain WHI5 (second series), active compounds read low 1.03 | S. cerevisiae deletion strains, locus YOR083W, strain WHI5, active compounds read low 0.956 | S. cerevisiae deletion strains, locus YOR106W, strain vam3, active compounds read low 0.928 | S. cerevisiae deletion strains, locus YOR136W, strain idh2, active compounds read low 1.02 | S. cerevisiae deletion strains, locus YOR144C, strain elg1, active compounds read low 1.01 | S. cerevisiae deletion strains, locus YOR184W, strain ser1, active compounds read low 1.02 | S. cerevisiae deletion strains, locus YOR231W, strain MKK1, active compounds read low 0.962 | S. cerevisiae deletion strains, locus YOR265W, strain rbl2, active compounds read low 0.971 | S. cerevisiae deletion strains, locus YOR270C, strain vph1, active compounds read low 0.953 | S. cerevisiae deletion strains, locus YOR290C, strain snf2, active compounds read low 0.919 | S. cerevisiae deletion strains, locus YOR316C, strain cot1, active compounds read low 1.02 | S. cerevisiae deletion strains, locus YPL051W, strain arl3, active compounds read low 0.979 | S. cerevisiae deletion strains, locus YPL055C, strain LGE1, active compounds read low 1.01 | S. cerevisiae deletion strains, locus YPL078C, strain atp4, active compounds read low 0.975 | S. cerevisiae deletion strains, locus YPL106C, strain sse1, active compounds read low 0.951 | S. cerevisiae deletion strains, locus YPL240C, strain hsp82, active compounds read low 0.974 | S. cerevisiae deletion strains, locus YPL256C, strain CLN2, active compounds read low 0.975 | S. cerevisiae deletion strains, locus YPR119W, strain clb2, active compounds read low 1.01 | S. cerevisiae deletion strains, locus YPR141C, strain kar3, active compounds read low 1.02 | S. cerevisiae deletion strains, locus YPR163C, strain tif3, active compounds read low 1.02 | S. cerevisiae deletion strains, locus YPR167C, strain met16, active compounds read low 1.01 | S. cerevisiae deletion strains, strain wtn01, active compounds read low 1.02 | S. cerevisiae strains, strain wild type, active compounds read low 1.01
